Target: Calmodulin-1 (Homo sapiens) (UniProt P0DP23)
Assay: small molecules binding calmodulin-1 with EGTA – biochemical, small-molecule microarray, Cy5-labelled CALM1, profiling panel (AID 1111);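 further: labelled calmodulin applied in Tris saline Tween buffer holding calcium plus EGTA and DTT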
Conditions: Cy5-CALM1 binding fluorescence, higher = more signal

SMILES	composite z-score
CC(C)(C)OC(=O)CC[C@]1(C(=O)NCCN2CCOCC2)N=C(c2ccc(OCCCO)cc2)O[C@H]1c1ccccc1	1.78
C=CC[C@@]12N=C(c3ccc(OCCCO)cc3)O[C@@H]1c1ccccc1N(CCS(=O)(=O)c1ccccc1)C2=O	1.69
CCOC(=O)C[C@H]1[C@H](OC(=O)c2ccccc2-c2ccccc2)[C@@H](NC(=O)CC(C)C)c2cc(OCCCO)ccc2N1C(=O)c1ccc2ccccc2n1	0.844
COc1ccc(C(O)C2C=CC3C(=O)N(c4ccccc4)C(=O)C3N2Nc2ccccc2)cc1OCc1ccccc1 (stereo not given)	0.552
NCCCCCNC(=O)[C@@H]1C[C@@H]2C(=O)N[C@@H](CCCCN)C(=O)N2[C@@H]1c1cccc(OCCO)c1	-0.804
CCCCC(CC)C(O)C1C=CC2C(=O)N(c3ccccc3)C(=O)C2N1Nc1ccc([N+](=O)[O-])cc1 (stereo not given)	1.68
CC(C)(C)OC(=O)CC[C@]1(C(=O)O)N=C(c2ccc(OCCCO)cc2)O[C@H]1c1ccccc1CN=[N+]=[N-]	0.32
C=C(/C(=C/C[C@@H](OC(=O)c1ccncc1)c1ccccc1OCCO)c1cc(C(=O)OC)ccc1OC)C(C)C	0.455
O=C1O[C@@H](c2ccccc2)[C@@H](c2ccccc2)N2[C@@H](c3ccccc3OCCO)[C@]3(C(=O)Nc4ccccc43)[C@@H](C(=O)NC[C@H](O)c3ccccc3)[C@H]12	1.08
COCCOC(=O)N1C(=O)[C@@]2(c3cc(C#CC4(O)CCCCCC4)ccc31)[C@H](c1ccccc1OCCO)N1[C@H](c3ccccc3)[C@H](c3ccccc3)OC(=O)[C@H]1[C@@H]2C(N)=O	1.06
O=c1cccc(-c2cccc(Cl)c2)o1	-0.137
COCCOC(=O)N1C(=O)[C@@]2(c3cc(C#CC4=CCCCC4)ccc31)[C@H](C(=O)N1CCN(c3ncccn3)CC1)[C@H]1C(=O)O[C@H](c3ccccc3)[C@H](c3ccccc3)N1[C@@H]2c1ccc(O)cc1	0.951
COCC(=C=CC[C@H](O)c1ccc(OCCO)cc1)C[C@H](O)COCc1ccccc1	-0.0904
C=C[C@@H](COC(C)=O)NS(=O)(=O)c1ccc(Br)cc1	-0.271
O=C1C2C=CC(C(O)c3cc(C(F)(F)F)cc(C(F)(F)F)c3)N(Nc3ccc([N+](=O)[O-])cc3)C2C(=O)N1c1ccccc1 (stereo not given)	1.65
CC(=O)NCCCC[C@@H]1NC(=O)[C@@H]2C[C@H](C(=O)O)[C@H](c3ccc(O)cc3)N2C1=O	-0.329
COCCOC(=O)N1C(=O)[C@@]2(c3cc(C#CC4=CCCCC4)ccc31)[C@H](c1ccc(O)cc1)N1[C@H](c3ccccc3)[C@H](c3ccccc3)OC(=O)[C@H]1[C@@H]2C(=O)Nc1nc2ccccc2s1	1.81
CC(C)CNC(=O)[C@@H]1c2ccccc2C(=O)N(Cc2cc(F)cc(C(F)(F)F)c2)[C@H]1c1ccc(CO)cc1	0.0981

SMILES	composite z-score
C=C(C(=O)CC[C@H](OC(C)=O)c1cccc(OCCO)c1)C(C)C	-0.765
O=C1O[C@@H](c2ccccc2)[C@@H](c2ccccc2)N2[C@@H](c3ccc(O)cc3)[C@]3(C(=O)Nc4ccc(C#CCCO)cc43)[C@@H](C(=O)NC[C@H](O)c3ccccc3)[C@H]12	-0.282
CCCN1C(=O)[C@]2(Cc3ccccc3)N=C(c3ccc(OCCCO)cc3)O[C@@H]2c2ccccc21	1.14
C[C@H]1C2=C3C(CC[C@H]4C(OCc5ccc(F)cc5C(F)(F)F)OC[C@](C)([C@@H]34)N(C(=O)OC(C)(C)C)C2)C2COC(=O)OCC21 (stereo not given in full)	2.39
O=C1c2ccccc2[C@](Cc2ccccc2I)(C(=O)NCCN2CCOCC2)[C@H](c2ccc(CO)cc2)N1Cc1ccccc1	1.25
COC(=O)[C@@]1(Cc2ccc(OC)cc2)[C@H]2c3cc(C(=O)N(C)C)n(Cc4nc5ccccc5[nH]4)c3C[C@H]2CN1C(=O)c1ccccc1	2.08
C[C@]1(C(=O)NC2CC2)c2ccccc2C(=O)N(Cc2ccc(OC(F)(F)F)cc2)[C@H]1c1ccc(CO)cc1	-0.42
CN(C)CCCNC(=O)[C@@H]1c2ccccc2C(=O)N(CC23CC4CC(CC(C4)C2)C3)[C@H]1c1ccc(CO)cc1	0.309
CC1CC/C=C\[C@H]2OC34C=CCN(C(C)C)C(=O)[C@H]3N(CCCCCO)C(=O)[C@@H]4C2C(=O)O1 (stereo not given in full)	-0.329
C=CCOC(=O)[C@H]1[C@@H]2C(=O)O[C@@H](c3ccccc3)[C@@H](c3ccccc3)N2[C@@H](c2ccc(OCCOC(=O)[C@H]3C[C@H]4C(=O)N[C@@H](Cc5ccccc5)C(=O)N4[C@H]3c3cccc(OCCO)c3)cc2)[C@]12C(=O)Nc1ccc(I)cc12	0.384
CC(C)CN1C(=O)[C@@]2(c3ccc([N+](=O)[O-])cc3)CC(=O)N(CC34CC5CC(CC(C5)C3)C4)[C@@H]2c2ccc(CO)cc21	0.657
C=C(CCCC)/C(=C/C[C@@H](OC(C)=O)c1ccc(CO)o1)c1cc(C(=O)OC)ccc1OC	0.723
COC(=O)C1(Cc2ccccc2)C=C2C(=C(C(C)C)C(=O)C2C)CN1 (stereo not given)	1.09
COc1ccc([Si](C)(C)[C@@H]2[C@@H](CCO)O[C@]3(C(=O)N(Cc4cccc(N5C(=O)c6cccc7cccc5c67)c4)c4ccccc43)[C@H]2C)cc1	0.831
C=CCC(OC(C)=O)[C@@H]1[C@@H](N(Cc2cc3ccccc3o2)C(=O)Cc2ccc(F)cc2)c2cc(OCCCO)ccc2N1C(=O)c1ccc2ccccc2n1 (stereo not given in full)	-0.408
C=CCOC(=O)[C@@H]1[C@H]2C(=O)O[C@H](c3ccccc3)[C@H](c3ccccc3)N2[C@H](c2ccc(OCCOC(=O)[C@H]3C[C@H]4C(=O)N[C@@H](CCCC[N+](C)(C)C)C(=O)N4[C@H]3c3ccc(O)cc3)cc2)[C@@]12C(=O)Nc1ccc(I)cc12	1.64
[N-]=[N+]=Nc1ccccc1[C@@H]1OC(c2ccc(OCCCO)cc2)=N[C@]1(CCS(=O)(=O)c1ccccc1)C(=O)NCCN1CCOCC1	0.03
